Bioassay records (PubChem)
KCNQ2 pot: enhances the rat KCNQ2 potassium channel. B-score at 10 µM. CHO-K1 KCNQ2, FluxOR thallium flux fluorescence; stronger effect = higher value. 0.54% of 310,000 active. O88943;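 active = fluorescence ratio B-score at least 3 SD of library B-scores, with initial fluorescence B-score within 3 of them, cut at about 5.3 in these data; same plate scores as AID 2156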;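 note: B-score of peak minus minimum over baseline fluorescence ratio after K+ and Tl+ stimulus; positive B-score means potentiation of KCNQ2 with more thallium influx and brighter signal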
KCNQ2 block: KCNQ2 (rat) channel inhibition. 1.1% of 310,000 active. B-score at 10 µM. AID 2156. CHO-K1 KCNQ2, FluxOR thallium flux, 20 min; stronger effect = lower value. O88943;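 active = fluorescence ratio B-score at most minus 3 library SDs, with starting brightness B-score within 2 library SDs, cut at about -5.5 in these data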
KCNQ2 block conf: confirmation of rat KCNQ2 potassium channel inhibitors. 57% of 1,000 active. KCNQ2-expressing cells, thallium flux, inhibition; stronger effect = lower value. shares compounds with KCNQ2 block. activity change, negative = inhibition, % at 10 µM;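 note: 0% = vehicle wells and values are ratio percent relative to vehicle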
KCNQ1 spec: selectivity of KCNQ2 inhibitors against human KCNQ1 | activity change, negative = inhibition, % at 10 µM | KCNQ1-expressing cells, FluxOR thallium flux fluorescence; stronger effect = lower value | 15% of 1,000 active | shares compounds with KCNQ2 block | AID 493026;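 active = activity change at least 3 SD of negative controls below their mean in both duplicate wells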;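 note: CHO cells stably transfected with KCNQ1 and depolarized by potassium stimulus; peak minus minimum fluorescence over baseline after thallium addition; 0% = vehicle negative control and -100% = blank without thallium stimulus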
Target sequence (P51787 whole entry, looked up): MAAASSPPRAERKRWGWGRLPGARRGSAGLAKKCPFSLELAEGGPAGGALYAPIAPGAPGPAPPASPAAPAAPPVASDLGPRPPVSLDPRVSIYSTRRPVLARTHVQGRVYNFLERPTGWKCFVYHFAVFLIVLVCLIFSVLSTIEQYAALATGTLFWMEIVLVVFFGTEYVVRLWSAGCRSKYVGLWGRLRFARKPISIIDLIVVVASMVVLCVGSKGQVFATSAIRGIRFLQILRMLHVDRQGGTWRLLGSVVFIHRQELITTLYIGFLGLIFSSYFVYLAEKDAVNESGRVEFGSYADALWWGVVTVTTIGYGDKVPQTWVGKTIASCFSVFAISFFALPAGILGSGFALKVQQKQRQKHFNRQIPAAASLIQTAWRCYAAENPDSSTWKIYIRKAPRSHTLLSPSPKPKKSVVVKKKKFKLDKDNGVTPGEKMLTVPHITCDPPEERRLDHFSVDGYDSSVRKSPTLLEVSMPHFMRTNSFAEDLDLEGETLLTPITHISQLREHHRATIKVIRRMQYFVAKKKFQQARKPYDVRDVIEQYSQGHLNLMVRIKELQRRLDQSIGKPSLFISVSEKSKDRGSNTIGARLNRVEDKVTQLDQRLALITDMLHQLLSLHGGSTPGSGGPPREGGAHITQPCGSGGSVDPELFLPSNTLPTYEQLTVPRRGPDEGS
CHO Tl ctr: counter-screen for KCNQ2 inhibitors: effect in parental CHO cells; activity change, % at 10 µM; shares compounds with KCNQ2 block; thallium flux counter-screen; stronger effect = lower value; AID 493029; 14% of 1,000 active;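 note: 0% = vehicle negative controls with stimulus buffer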
KCNQ2 inh confirm: rat KCNQ2 inhibition confirmed by electrophysiology. AID 588531. calls only at 10 µM. shares compounds with KCNQ2 block. KCNQ2-expressing cells, automated patch clamp current. 49% of 550 active
Numbers without * were called inactive. In the library only some 1.6% were active in any assay of this set; here they are far more common. Unless noted, the rule behind the calls is not given here.

How did CCOC(=O)c1c(NC(=S)Nc2ccc(C)cc2)sc2c1CCC2 do in these assays?
KCNQ2 pot: 0.01; KCNQ2 block: inactive

Results for O=c1c2ccccc2nc(-c2ccco2)n1/N=C/c1ccco1 ?
KCNQ2 pot: 2.8; KCNQ2 block: inactive

Results for O=C(CN1CCN(c2ccc(Cl)cc2)CC1)Nc1cccc(F)c1 ?
KCNQ2 block: inactive

Results for CCSC1=C(C#N)C(c2ccc(C)o2)CC(=O)N1 (stereo not given) ?
KCNQ2 block: inactive

Results for Cc1c(C=O)c(=O)n(-c2ccccc2)n1-c1ccccc1 ?
KCNQ2 pot: 1.1; KCNQ2 block: inactive

How did CC(C)Nc1ccc(Nc2ccnc3cc4ccccc4cc23)cc1 do in these assays?
KCNQ2 block: inactive

Results for O=C(/C=C/c1ccco1)NC(=S)Nc1ccccc1N1CCOCC1 ?
KCNQ2 pot: -7.2; KCNQ2 block: -7.2*; KCNQ2 block conf: inactive; KCNQ1 spec: inactive; CHO Tl ctr: inactive

What do the screens show for `CCCCCn1c(=S)[nH]c2ncccc2c1=O`?
KCNQ2 pot: 3.1; KCNQ2 block: inactive

How did CCn1c(SCC(=O)OC(C)C)nnc1-c1ccccc1OC do in these assays?
KCNQ2 pot: 1.8; KCNQ2 block: inactive

Results for CSCC[C@H](NC(=O)OC(C)(C)C)c1nnc(SCc2cccc(F)c2)o1 ?
KCNQ2 block: inactive

Results for Cc1cc(C(F)(F)F)nn1Cc1n[nH]c(=S)n1-c1ccc(F)cc1 ?
KCNQ2 pot: 0.62; KCNQ2 block: inactive

What do the screens show for `COc1cc(CN(C(=S)NCC(=O)NC2CC2)C2CCCC2)cc(OC)c1OC`?
KCNQ2 pot: 1.1; KCNQ2 block: inactive

How did CCCCCCCCC(=O)N/N=C/c1ccccn1 do in these assays?
KCNQ2 pot: 1.8; KCNQ2 block: inactive

What do the screens show for `Cc1cc(C)c2nc(-c3cccc(Cl)c3)c(C)c(C(=O)N3CCOCC3)c2c1`?
KCNQ2 pot: -8.8; KCNQ2 block: -8.8*; KCNQ2 block conf: -28%*; KCNQ1 spec: inactive; CHO Tl ctr: inactive; KCNQ2 inh confirm: active

What do the screens show for `COC(=O)[C@@H](NC(=O)NC1CCCc2ccccc21)C(C)C` (stereo not given in full)?
KCNQ2 pot: -7.2; KCNQ2 block: -7.2*; KCNQ2 block conf: inactive; KCNQ1 spec: inactive; CHO Tl ctr: inactive

What do the screens show for `CCN(CC(=O)Nc1c(F)cccc1F)C(=O)c1ccc(COc2ccccc2)o1`?
KCNQ2 pot: 0.46; KCNQ2 block: inactive

How did Cc1noc(C)c1CSc1nc2ccccc2c(=O)n1-c1ccc(F)cc1F do in these assays?
KCNQ2 pot: -7.3; KCNQ2 block: -7.3*; KCNQ2 block conf: -20%*; KCNQ1 spec: inactive; CHO Tl ctr: inactive; KCNQ2 inh confirm: active

Results for COc1cc(CNCc2ccccn2)ccc1OCc1ccc(Cl)cc1 ?
KCNQ2 pot: 1.3; KCNQ2 block: inactive

How did CCn1c(C)c(C)c2cc(C(=O)N3CCN(c4ccccc4)CC3)ccc21 do in these assays?
KCNQ2 pot: -6.9; KCNQ2 block: -6.9*; KCNQ2 block conf: inactive; KCNQ1 spec: inactive; CHO Tl ctr: inactive

What do the screens show for `COc1cccc(NC(=O)C(NC2CCCC2)c2ccccc2)c1` (stereo not given)?
KCNQ2 block: inactive

Results for CCN(CC)C(=O)CSc1nc2ccccc2c(=O)n1CC1CCCCC1 ?
KCNQ2 pot: -6.6; KCNQ2 block: -6.6*; KCNQ2 block conf: -45%*; KCNQ1 spec: -38%*; CHO Tl ctr: -30%*; KCNQ2 inh confirm: active

Results for Cc1nn(C)c(C(=O)Sc2cccc(Cl)c2)c1[N+](=O)[O-] ?
KCNQ2 pot: -9.7; KCNQ2 block: -9.7*; KCNQ2 block conf: -47%*; KCNQ1 spec: -50%*; CHO Tl ctr: -34%*; KCNQ2 inh confirm: inactive

How did CN(C)N1C(N)=C(C#N)C(c2ccc(Br)cc2)C2=C1CC(C)(C)CC2=O (stereo not given) do in these assays?
KCNQ2 pot: 1.8; KCNQ2 block: inactive

What do the screens show for `Cc1nc(N2CCN(Cc3ccccc3)CC2)nc2c1C(=O)CC(c1ccco1)C2` (stereo not given)?
KCNQ2 pot: -9.6; KCNQ2 block: -9.6*; KCNQ2 block conf: inactive; KCNQ1 spec: inactive; CHO Tl ctr: inactive

How did COCCCNCCCOc1ccc(C(C)(C)c2ccccc2)cc1 do in these assays?
KCNQ2 pot: 0.52; KCNQ2 block: inactive

Results for O=C(CCN1CCOCC1)N1c2ccccc2Sc2ccc(Cl)cc21 ?
KCNQ2 block: inactive

What do the screens show for `O=C(O)c1ccc(Nc2cc(Cl)c3nonc3c2[N+](=O)[O-])cc1`?
KCNQ2 pot: 1.1; KCNQ2 block: inactive

What do the screens show for `Cc1c(NC(=S)NC(=O)c2sc3ccccc3c2Cl)cccc1C(=O)O`?
KCNQ2 pot: 0.24; KCNQ2 block: inactive

Results for COC(=O)CN(c1nc(C)cc(OC)n1)S(=O)(=O)c1ccc(C)cc1 ?
KCNQ2 pot: 2.2; KCNQ2 block: inactive

Results for CCCCN1Cc2c(nc3cc(-c4ccco4)[nH]n3c2=O)C1=O ?
KCNQ2 pot: 0.07; KCNQ2 block: inactive

What do the screens show for `CC(C)[C@H](NC(=O)NC1CCCc2ccccc21)C(=O)O` (stereo not given in full)?
KCNQ2 block: inactive

Results for COc1cc(C(=O)NCC(c2cccs2)N2CCc3ccccc32)cc(OC)c1OC (stereo not given) ?
KCNQ2 pot: -8.7; KCNQ2 block: -8.7*; KCNQ2 block conf: inactive; KCNQ1 spec: inactive; CHO Tl ctr: inactive

Results for CCOP(=O)(OCC)C(Nc1ccc(C(=O)O)cc1)c1ccccc1 (stereo not given) ?
KCNQ2 pot: 0.79; KCNQ2 block: inactive

Results for CC(Oc1ccc(Cl)cc1)c1ccnn1S(=O)(=O)c1ccc(Cl)cc1 (stereo not given) ?
KCNQ2 block: inactive

Results for Cc1ccc(S(=O)(=O)NCc2cn3c(C)csc3n2)cc1 ?
KCNQ2 pot: 0.73; KCNQ2 block: inactive

What do the screens show for `CCCCCOC(=O)CC(C(=O)OCCCCC)N1CCCCC1` (stereo not given)?
KCNQ2 pot: -9.2; KCNQ2 block: -9.2*; KCNQ2 block conf: -34%*; KCNQ1 spec: -32%*; CHO Tl ctr: -30%*; KCNQ2 inh confirm: inactive

What do the screens show for `CC(C)=CCc1c(O)cc(O)c2c(=O)c(O[C@@H]3O[C@@H](C)[C@H](O)[C@@H](O)[C@H]3O)c(-c3ccc(O)cc3)oc12`?
KCNQ2 pot: -7.1; KCNQ2 block: -7.1*; KCNQ2 block conf: -40%*; KCNQ1 spec: -36%*; CHO Tl ctr: -23%*; KCNQ2 inh confirm: inactive

What do the screens show for `CCOC(=O)N1CCN(c2nc3ccc(C)cc3n3cnnc23)CC1`?
KCNQ2 pot: 1; KCNQ2 block: inactive

What do the screens show for `COCCCN(C(=S)Nc1cc(Cl)cc(Cl)c1)C(C)c1ccccn1` (stereo not given)?
KCNQ2 pot: -8.5; KCNQ2 block: -8.5*; KCNQ2 block conf: inactive; KCNQ1 spec: inactive; CHO Tl ctr: inactive

Results for COc1cccc(OC)c1C(=O)Nc1ccc2c(c1)N(S(=O)(=O)c1cccs1)CCC2 ?
KCNQ2 pot: 1.2; KCNQ2 block: inactive
